ChEMBL document CHEMBL3988442, “University of Dundee, Small-Polar-MMV Screening Library” (2021)
About 13,000 (27%) of roughly 48,000 compounds showed an effect of 50% or more. The list shows a part of the results.

These compounds were tested on Wolbachia pipientis (assay: Anti-Wolbachia Cell-Based Screen). Details: 5 µM.
Format: functional
Set-up: scale not given: in the data most compounds retested in dose-response had high values

Compound | Percent Effect
CS(=O)(=O)c1ccc(-c2cc(O)cc(CCC3CCCCN3)c2)cc1 (stereo unspecified) | -20.81%
COc1cc(C)nc(N2CCN(C(=O)CN(C)C3CC3)CC2)n1 | -6.068%
O=C1CN(CC2CC2)Cc2nc(NCCc3ccccn3)sc21 | 91.68%
CCc1[nH]c2c(CNC(=O)C3CCCN(C)C3)cc(C)cc2c1C (stereo unspecified) | -27.93%
CCC(C(=O)NCc1noc(Cc2cccs2)n1)n1cccn1 (stereo unspecified) | -1.383%
O=C(Cn1cnc2cc3c(cc21)OCCCO3)NC1CCCC1 | 88.37%
COCc1nc(C(=O)NS(=O)(=O)c2ccc(F)c(F)c2)cs1 | -13.23%
Cc1nn(C)c(N2CCOCC2)c1CNCc1ccnn1C | 142.8%
Nc1nc2nc(C3CCN(C(=O)c4cscn4)C3)ccc2s1 (stereo unspecified) | 104%
Cc1ccc(C)c(NC(=O)Cn2nc(C)c(C#N)c2N)c1 | -3.359%
OC(CN1CCN(c2ncccn2)CC1)c1cccc(F)c1 (stereo unspecified) | -12.81%
CS(=O)(=O)Cc1cccc(C(=O)N2CCCC(n3cccn3)C2)c1 (stereo unspecified) | 7.401%
Cc1nc(O)c2c(n1)CCN(Cc1cc(C)sc1C)CC2 | 92.9%
CC(C)(C)CC(=O)Nc1ccccc1SCC(N)=O | 103.7%
COc1ccc(-c2cccc(-c3ccn(CCN(C)C)n3)c2)nn1 | -17.53%
c1ccc2c(c1)CC(N1CCCN(Cc3cccc4nonc34)CC1)C2 | -60.59%
CC(NCc1ccc(-c2ccc(F)cc2)o1)c1nnc2n1CCC2 (stereo unspecified) | 11.28%
COc1ccc(CCCC(=O)N2CCCC(n3cccn3)C2)cc1 (stereo unspecified) | 8.149%
COC(=O)c1ccc(NC(=O)CNCc2ccco2)cc1 | -10.44%
O=C(CNC(=O)c1cc(Cl)ccn1)Nc1nccs1 | -9.837%
Cc1ccc(CCCC(=O)N2CCC(=O)Nc3cccnc32)s1 | 9.523%
O=c1ccc2c(n1Cc1ccncc1)CCN(C1CCOC1)CC2 (stereo unspecified) | 8.67%
CS(=O)(=O)Cc1nc(CCc2ccccc2)nn1-c1ccccn1 | -12.46%
COc1ccc(CNC(=O)N2CCOCC2C2CC2)cc1C (stereo unspecified) | 12.32%

Compound | Percent Effect
CCS(=O)(=O)c1ccccc1C(=O)NCc1ccnc(N(C)C)c1 | -0.6479%
CCOc1ccc(CNC(=O)N2CCCC(CO)C2)cc1F (stereo unspecified) | 1.945%
Cc1nn(C)c(N(C)C)c1CNCC(O)c1ccccc1 (stereo unspecified) | -19.87%
COC(=O)CNC(=O)c1sccc1N(C)S(=O)(=O)c1ccc(Cl)cc1 | 108.4%
Cc1c(C(=O)NCCCS(C)(=O)=O)cccc1-c1ccccn1 | 78.39%
CSc1ccccc1C(=O)NCCC(O)c1ccco1 (stereo unspecified) | -13%
CN1CC(=O)N(c2cccc(F)c2)CC12CCN(Cc1ccsc1)C2.O=C(O)C(F)(F)F.O=C(O)C(F)(F)F (stereo unspecified) | 7.196%
COc1ccc(OCCc2sc(C3(O)CCCNCC3)nc2C)cc1.Cl (stereo unspecified) | 2.251%
CCc1nc(CN(C)Cc2nc(-c3ccccc3Cl)oc2C)no1 | -5.34%
CS(=O)(=O)CCN(Cc1cccc(O)c1)C1CCC(O)CC1 (stereo unspecified) | -5.154%
Cc1nn(C)cc1CN1CCc2nc(-c3cccnc3)nc(O)c2C1 | 87.93%
O=C(Nc1cnccn1)[C@@H]1COC[C@H]2CN(c3ncc(F)cn3)C[C@H]21 | -14.05%
CCCc1nnc(NCCc2noc(C3CCC3)n2)o1 | 108%
CN(C)[C@H]1CCCCN(Cc2ccccc2Cn2cccn2)C1 | 11.28%
CC(C)c1n[nH]c(C(=O)NC(C)c2ccncc2)c1Br (stereo unspecified) | 112.2%
Cc1ncc(-c2ccnc(NCCO)n2)c(C2CCCCC2)n1 | 70.45%
Cn1c(N)nnc1SCc1c(F)cccc1Br | -12.74%
COCCN(Cc1ccccn1)C(=O)CC1OCCc2ccsc21 (stereo unspecified) | 1.398%
CC(C)NC(=O)CCNC(=O)Nc1cnn(-c2ccccc2F)c1 | -8.567%
COCCO[C@H]1CCN(C(=O)c2cnccn2)[C@H]1Cc1ccncc1 | -26.79%
CCNc1ccnc(-c2ccnc3c2ccn3C)n1 | 5.655%
N#Cc1cn(C2CC2)c(=O)n(CC(O)c2ccccc2F)c1=O (stereo unspecified) | -13.9%
N#Cc1cccnc1NCCNC(=O)N1CCSCC1 | -7.557%
O=C(Nc1ccccn1)NC1CCN(c2ccccc2OC(F)F)C1 (stereo unspecified) | -25.38%

Compound | Percent Effect
Cc1cc(N2CCCN(C(=O)Cc3cc(F)cc(F)c3)CC2)ccn1 | -40.46%
CC(C)c1nc(C2CCCN(Cc3nnc(C4CC4)o3)C2)no1 (stereo unspecified) | -2.987%
O=C(NC[C@H]1Cn2c(-c3ccccc3)cnc2CO1)C1CC1 | -24.2%
COc1cc(C)c(C(C)Nc2ncc(C(N)=O)cc2Cl)cc1OC (stereo unspecified) | -11.51%
CN(CCc1nc2cc(Cl)ccc2[nH]1)C(=O)c1ncn[nH]1 | 8.261%
CS(=O)(=O)N1C[C@@H]2COC[C@]2(C(=O)NCCc2cccs2)C1 | -42.96%
COc1ccccc1OCc1cc(C(=O)N2CCN(C(C)=O)CC2)n[nH]1 | -25.23%
CCC1c2cccn2CCN1C(=O)c1ccc2nonc2c1 (stereo unspecified) | -3.198%
O=C(Cc1csc(-c2ccco2)n1)N1CCN(c2cnccn2)CC1 | 16.12%
COc1ccc(-c2n[nH]c(C)c2CC(=O)NCCN2CCOCC2)cc1 | 95.82%
CC1(C)CN(C(=O)c2cnc(-c3ccccn3)nc2)CC[C@]1(C)O | -14.16%
CN1CCc2[nH]nc(C(=O)N3CCC4(CN(C)C(=O)O4)C3)c2C1 (stereo unspecified) | 3.232%
CC(=O)N1CCOC(Cc2cccc(C(F)(F)F)c2)C1 (stereo unspecified) | -10.28%
COc1ccc(CCC(=O)N2CCCCC2Cn2cccn2)cc1F (stereo unspecified) | 155.4%
O=C1CC(c2ccsc2)c2snc(C(=O)O)c2N1 (stereo unspecified) | -3.117%
CS(=O)(=O)c1ccc(CNC[C@H]2COCc3nc4ccccc4n32)cc1 | -0.06058%
Cc1noc(C)c1CN1CCCC1c1nc(-c2ccccc2)no1 (stereo unspecified) | -6.071%
COc1ccccc1[C@@H]1CN(Cc2csc(C(C)=O)c2)C[C@H]1C(=O)O | -15.68%
Cc1ccc(C)c(-c2[nH]c3ccccc3c2C(=O)O)c1 | 107.7%
CCC1=N[C@@]2(CC[C@@H]3CN(S(=O)(=O)CC(C)C)C[C@@H]32)C(=O)N1CC | 2.129%
Cc1nccc([C@H]2C[C@@H]3CCN(S(=O)(=O)C4CC4)C[C@H]3O2)n1 | 101.1%
Cc1cc(N(Cc2ccccc2F)C2CC2)n2nc(C(F)(F)F)nc2n1 | 37.88%
Cc1nn(C)c(C)c1OCC(=O)N1CCCCC1 | -9.266%
CC(C)(C)NC(=O)NC(=O)CNC(C)(C)c1ccc2c(c1)OCCO2 | 3.102%

Compound | Percent Effect
NC(=O)c1nc2c(s1)CCN(Cc1ccccc1)CC2.O=C(O)C(F)(F)F | -10.1%
CC(C)N1CC(C(=O)NCCOc2ccc3c(c2)OCO3)CC1=O (stereo unspecified) | 7.499%
Cn1cc(NC(=O)CCCc2cccs2)c(=O)n(C)c1=O | -5.332%
Cc1cc(OCC(=O)NC(C)c2ccc(N3CCOCC3)cc2)no1 (stereo unspecified) | -0.3596%
CCN1CCC(NC(=O)CN2CCCC2Cn2cncn2)CC1 (stereo unspecified) | 1.475%
CN1CCN(c2cc(CNC(=O)c3ccc(=O)n(C)c3)ccn2)CC1 | 6.282%
CCc1nsc(N2CCN(Cc3ccno3)CC2)n1 | -4.168%
CC1CCN(c2cc(CCC3CCCN3)ncn2)CC1.Cl (stereo unspecified) | 81.62%
COc1cc(C2(C(=O)NC3CCN(C4CC4)CC3)CC2)ccc1C | -9.965%
COc1ccccc1OCCN1CCCC(c2cc(C(N)=O)[nH]n2)C1 (stereo unspecified) | -3.836%
CCNC(=O)[C@@H]1C[C@@H](NC(=O)c2ccsc2)CN1CCCSC | 107.8%
COc1ccccc1C(=O)Nc1c(C)cnn1CC1CC1 | -3.808%
Cn1cc(CNS(=O)(=O)c2cc(F)ccc2F)cn1 | -25.59%
C/C(NC(=O)c1ccco1)=C1/C(=O)C[C@@H]2[C@H]1C2(C)C | 112.1%
O=C(O)C(F)(F)F.O=S(=O)(C1CC1)N1CC[C@@H]2[C@@H]1CCN2Cc1cccs1 | 10.91%
CCN(CCNC(=O)c1cccnc1OCCOC)C1CC1 | 95.99%
COc1ccc(OC)c(S(=O)(=O)NCC2(OC)CCSC2)c1 (stereo unspecified) | -19.77%
Cn1ccnc1CN(CCCO)CC(F)(F)F | -6.784%
COCCNc1c(-c2ccc(C)cc2)c(=O)c1=O | 115.7%
NC(=O)CC1CCCN(c2cncc(SCc3ccccc3)n2)C1 (stereo unspecified) | 107.6%
CC(C)N1CCO[C@@H]2CN(C(=O)Cc3cccs3)CC[C@@H]2C1.O=C(O)C(F)(F)F | 111.3%
Cc1ccccc1CC(=O)NCCNc1nccc(C(F)(F)F)n1 | -4.75%
O=C(c1cc(COc2ccc3c(c2)OCO3)[nH]n1)N1CC=CC1CO (stereo unspecified) | -1.873%
CCN(Cc1ccoc1)C(=O)c1cc(S(N)(=O)=O)c(C)o1 | -22.47%
